Test [1] is described as follows: qHTS assay to identify small molecule antagonists of the thyroid receptor (TR) signaling pathway (AID 743065). Further: series mostly up to about 70 µM; nearly all actives have a fitted effect of over 55% in size. In outline:
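GH3.TRE-Luc rat pituitary cells (two TREs driving luciferase) were dosed with compound, then stimulated with 1 nM T3 (final) for 23.5 h at 37 C. ONE-Glo luminescence was the read-out, with CellTiter-Fluor fluorescence as the cytotoxicity counter-screen.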
For orientation: Quantitative high-throughput screening tests each substance at several concentrations.

Test [2] concerns thyroid hormone receptor (rat, GH3 cells). The test can be described thus: qHTS assay to identify small molecule agonists of the thyroid receptor (TR) signaling pathway (AID 743066; calls by dose curve).
Test [3] deals with Estrogen receptor (Homo sapiens) (UniProt P03372). The test can be described thus: qHTS assay to identify small molecule antagonists of the estrogen receptor alpha (ER-alpha) signaling pathway (AID 743069; active means well fitted curve in the direction sought with a large enough effect in the signal ratio in the repeat runs, not every such curve was filed as active; the % refers to the signal ratio). In outline: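 Reporter cells (ER-alpha-bla, HEK293 background) are conditioned overnight in stripped-serum medium (2% charcoal-stripped FBS). Compound and 17beta-estradiol exposure runs 18 hr at 37C, 5% CO2.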

Test [4] is described as follows: qHTS assay to identify small molecule antagonists of the estrogen receptor alpha (ER-alpha) signaling pathway - cell viability counter screen (AID 743074; calls by dose curve;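 further: HEK293 cells carrying ER-alpha-UAS-bla reporter stimulated with 17beta-estradiol; nearly all actives have a fitted effect of over 45% in size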).
Test [5] addresses Estrogen receptor (Homo sapiens) (UniProt P03372). The test can be described thus: qHTS assay to identify small molecule agonists of the estrogen receptor alpha (ER-alpha) signaling pathway (AID 743075; calls by dose curve;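 further: HEK293 GripTite cells with ER-alpha and UAS-driven beta-lactamase reporter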).
For test [6] the target is unchanged. The test can be described thus: qHTS assay to identify small molecule agonists of the estrogen receptor alpha (ER-alpha) signaling pathway using the BG1 cell line (AID 743079). Further: nearly all actives have a fitted effect of over 20% in size. Further: potency means the concentration at half of the fitted maximal effect.
Test [7] can be described thus: qHTS assay to identify small molecule antagonists of the estrogen receptor alpha (ER-alpha) signaling pathway using the BG1 cell line (AID 743080; calls by dose curve;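 further: BG1 cells stimulated with 17beta-estradiol alongside compound; series mostly up to about 70 µM; nearly all actives have a fitted effect of over 25% in size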). The method, boiled down: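 Readout is ONE-Glo luminescence, taken 30 min at room temperature after reagent addition, preceded by a CellTiter-Fluor viability read; BG1-Luc-4E2 cells had received compound and 17beta-estradiol for 21.5 h at 37 C.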

The nature of test [8]: qHTS assay to identify small molecule antagonists of the estrogen receptor alpha (ER-alpha) signaling pathway using the BG1 cell line - cell viability counter screen (AID 743081).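 Further: compound given together with 17beta-estradiol as the ER stimulus; series mostly up to about 70 µM; nearly all actives have a fitted effect of over 45% in size.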
The target of another test is Aromatase (Homo sapiens) (UniProt P11511). The test can be described thus: qHTS assay to identify aromatase inhibitors (AID 743083). Further: series mostly up to about 70 µM; nearly all actives have a fitted effect of over 55% in size.
A short description of test [9]: qHTS assay to identify aromatase inhibitors - cell viability counter screen (AID 743084).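 Further: cells stimulated with testosterone during compound exposure; nearly all actives have a fitted effect of over 55% in size.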
Test [10] deals with Aryl hydrocarbon receptor (Homo sapiens) (UniProt P35869). The test can be described thus: qHTS assay to identify small molecule that activate the aryl hydrocarbon receptor (AhR) signaling pathway (AID 743085).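 Further: HG2L7.5c1 human HepG2 liver cells with stably integrated DRE-driven firefly reporter; series mostly up to about 70 µM; nearly all actives have a fitted effect of over 15% in size.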 In outline:
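Steps: seed HepG2-AhR-luc cells; allow 5 h at 37C; pin-transfer test compound or vehicle; incubate 24 h at 37C; add viability dye (30 min, 37C) and read fluorescence; add luciferase substrate (30 min, RT) and read luminescence.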

Test [11] in a line: qHTS assay to identify small molecule that activate the aryl hydrocarbon receptor (AhR) signaling pathway - cell viability counter screen (AID 743086).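 Further: HepG2 liver cells carrying the AhR DRE luciferase reporter; series mostly up to about 70 µM; nearly all actives have a fitted effect of over 45% in size.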 In outline: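 HepG2-AhR-luc (HG2L7.5c1) cells, 4000/well, treated 24 h at 37 C with compound; viability measured as CellTiter-Fluor fluorescence after 30 min in the same wells as the luciferase read.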
The target of test [12] is Peroxisome proliferator-activated receptor gamma (Homo sapiens) (UniProt P37231). The test can be described thus: qHTS assay to identify small molecule agonists of the peroxisome proliferator-activated receptor gamma (PPARg) signaling pathway (AID 743094; active means well fitted activation curve with a large enough effect in the signal ratio in the repeat runs, not every such curve was filed as active; the % refers to the signal ratio). The method, boiled down: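 Compounds dissolved in DMSO were added to PPARg UAS-bla HEK293H cells for 17 h at 37C, and reporter expression was quantified by fluorescence intensity after 1 h with LiveBLAzer B/G FRET substrate.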

Test [13] is described as follows: qHTS assay to identify small molecule antagonists of the peroxisome proliferator-activated receptor gamma (PPARg) signaling pathway - cell viability counter screen (AID 743194). Further: nearly all actives have a fitted effect of over 55% in size. The method, boiled down: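 Cytotoxicity counter screen in PPARg-bla HEK293H cells, same wells as reporter assay. Compounds plus 50 nM rosiglitazone (final) for 17 h at 37 C, then viability read by CellTiter-Glo luminescence.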

The nature of test [14]: qHTS assay for small molecule agonists of the antioxidant response element (ARE) signaling pathway (AID 743202; active means well fitted activation curve with a large enough effect in the signal ratio in the repeat runs, not every such curve was filed as active; the % refers to the signal ratio). In outline: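 Agonist mode reporter screen: HepG2 cells with ARE-controlled beta-lactamase are incubated with test compounds for 16 h at 37 C, and beta-lactamase activity is measured as fluorescence of cleaved B/G FRET substrate.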
Test [15] is described as follows: qHTS assay for small molecule activators of the heat shock response signaling pathway - cell viability counter screen (AID 743209). Further: nearly all actives have a fitted effect of over 50% in size. In outline:
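Readout: CellTiter-Glo luminescence, 30 min at room temperature. System: HSE-bla HeLa cells, 1500/well, plated overnight. Treatment: compounds in DMSO, 5 h at 37 C.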

The nature of test [16]: qHTS assay to identify small molecule agonists of the peroxisome proliferator-activated receptor delta (PPARd) signaling pathway - cell viability counter screen (AID 743211). Further: nearly all actives have a fitted effect of over 55% in size. The method, boiled down:
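Viability of GeneBLAzer PPARd UAS-bla HEK293H cells was assessed after 17 h compound incubation at 37C, using CellTiter-Glo reagent added after the reporter read and luminescence recorded 30 min later.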

A short description of test [17]: qHTS assay for small molecule activators of the heat shock response signaling pathway (AID 743210; active means well fitted activation curve with a large enough effect in the signal ratio in the repeat runs, with a control signal flat, not every such curve was filed as active; the % refers to the signal ratio;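 further: HeLa cells with beta-lactamase reporter driven by heat shock elements; series mostly up to about 63 µM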). The method, boiled down: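 Quantitative high-throughput format using an engineered HeLa line in which heat shock response elements drive beta-lactamase; after 5 h with compound, cells received a B/G FRET substrate and fluorescence was read.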
Test [18] deals with Peroxisome proliferator-activated receptor gamma (Homo sapiens) (UniProt P37231). The test can be described thus: qHTS assay to identify small molecule antagonists of the peroxisome proliferator-activated receptor gamma (PPARg) signaling pathway (AID 743191; calls by dose curve; further: series mostly up to about 63 µM; nearly all actives have a fitted effect of over 30% in size). In outline:
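GeneBLAzer PPARg UAS-bla HEK293H cells, 5 h post-plating, exposed to compounds 17 h at 37C. LiveBLAzer B/G FRET substrate added for 1 h at room temperature; beta-lactamase reporter read by fluorescence intensity.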

A short description of test [19]: qHTS assay for small molecule agonists of the antioxidant response element (ARE) signaling pathway - cell viability counter screen (AID 743203; calls by dose curve; further: nearly all actives have a fitted effect of over 55% in size). The method, boiled down:
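Following 16 hrs of compound treatment at 37C, HepG2 cells with an ARE-controlled beta-lactamase gene were lysed with CellTiter-Glo. Luminescence was read after 30 min at room temperature.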

The structures appear in SMILES notation. Several values for one entry are separate records, joined by “and”; a condition that tells them apart may be missing. Identical values can stand only once. Results filed as inconclusive are left out. A structure can be active in one record and inactive in another. Activity calls are given as the source filed them. Unless noted, the call rests on the fitted dose curve; in most records, active means well fitted curve in the direction sought with a large enough effect in the repeat runs; inconclusive means weak or mixed curves; inactive means no such curve, though single readings can be large; an effect the other way counts as inactive or inconclusive.

Sequence of Estrogen receptor (Homo sapiens) (P03372 whole entry, looked up): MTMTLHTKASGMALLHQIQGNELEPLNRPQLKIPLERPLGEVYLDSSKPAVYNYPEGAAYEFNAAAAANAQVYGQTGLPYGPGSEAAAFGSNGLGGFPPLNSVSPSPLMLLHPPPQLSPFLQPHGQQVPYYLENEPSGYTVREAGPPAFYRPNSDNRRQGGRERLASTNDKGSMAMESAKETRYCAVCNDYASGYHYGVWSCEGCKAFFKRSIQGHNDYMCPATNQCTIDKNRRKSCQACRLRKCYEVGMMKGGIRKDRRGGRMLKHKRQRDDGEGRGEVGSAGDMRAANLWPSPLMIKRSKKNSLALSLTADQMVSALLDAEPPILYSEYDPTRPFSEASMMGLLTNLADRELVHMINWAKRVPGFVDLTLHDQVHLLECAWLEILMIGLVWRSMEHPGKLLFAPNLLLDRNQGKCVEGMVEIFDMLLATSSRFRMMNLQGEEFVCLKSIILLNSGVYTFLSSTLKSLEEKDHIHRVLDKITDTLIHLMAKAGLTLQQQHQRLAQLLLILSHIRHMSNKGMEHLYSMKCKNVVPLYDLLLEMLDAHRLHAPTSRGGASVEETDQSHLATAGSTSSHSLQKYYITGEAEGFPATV
Sequence of Peroxisome proliferator-activated receptor gamma (Homo sapiens) (P37231 whole entry, looked up): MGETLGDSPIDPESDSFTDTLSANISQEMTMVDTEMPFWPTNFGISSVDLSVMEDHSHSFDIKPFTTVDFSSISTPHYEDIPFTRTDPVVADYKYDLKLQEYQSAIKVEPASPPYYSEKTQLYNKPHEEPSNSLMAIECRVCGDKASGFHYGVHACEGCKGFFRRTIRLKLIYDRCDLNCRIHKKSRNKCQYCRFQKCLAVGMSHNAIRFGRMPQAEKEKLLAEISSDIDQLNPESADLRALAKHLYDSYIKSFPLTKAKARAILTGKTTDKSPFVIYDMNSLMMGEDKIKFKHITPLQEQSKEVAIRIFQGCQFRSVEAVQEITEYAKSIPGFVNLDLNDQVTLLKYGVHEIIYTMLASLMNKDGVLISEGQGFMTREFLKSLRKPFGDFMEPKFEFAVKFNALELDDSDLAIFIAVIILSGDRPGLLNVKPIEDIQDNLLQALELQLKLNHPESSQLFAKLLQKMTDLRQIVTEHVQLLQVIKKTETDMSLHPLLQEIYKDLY
Sequence of Aryl hydrocarbon receptor (Homo sapiens) (P35869 whole entry, looked up): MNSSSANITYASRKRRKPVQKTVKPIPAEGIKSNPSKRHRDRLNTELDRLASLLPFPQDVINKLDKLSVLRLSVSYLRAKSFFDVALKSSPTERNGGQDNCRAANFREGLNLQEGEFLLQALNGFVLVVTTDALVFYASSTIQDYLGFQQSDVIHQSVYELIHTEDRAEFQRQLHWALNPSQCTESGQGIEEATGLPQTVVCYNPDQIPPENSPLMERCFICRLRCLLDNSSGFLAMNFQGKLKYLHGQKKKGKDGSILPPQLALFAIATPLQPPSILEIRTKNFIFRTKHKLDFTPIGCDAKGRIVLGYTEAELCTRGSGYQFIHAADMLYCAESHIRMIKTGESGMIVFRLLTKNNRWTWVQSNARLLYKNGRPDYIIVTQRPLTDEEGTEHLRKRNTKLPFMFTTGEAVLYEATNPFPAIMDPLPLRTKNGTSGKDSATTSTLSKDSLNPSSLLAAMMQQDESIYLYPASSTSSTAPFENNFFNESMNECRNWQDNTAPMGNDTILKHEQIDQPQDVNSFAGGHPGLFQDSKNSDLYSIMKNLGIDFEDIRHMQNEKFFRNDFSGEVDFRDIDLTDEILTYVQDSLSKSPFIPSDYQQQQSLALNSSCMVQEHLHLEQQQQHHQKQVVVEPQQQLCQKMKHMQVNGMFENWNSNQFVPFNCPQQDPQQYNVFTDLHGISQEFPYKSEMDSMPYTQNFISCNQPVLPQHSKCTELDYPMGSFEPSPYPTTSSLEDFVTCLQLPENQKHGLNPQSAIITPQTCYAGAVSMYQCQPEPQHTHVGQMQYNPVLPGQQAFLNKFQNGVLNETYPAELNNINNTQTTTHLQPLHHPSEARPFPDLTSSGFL
Sequence of Aromatase (Homo sapiens) (P11511 whole entry, looked up): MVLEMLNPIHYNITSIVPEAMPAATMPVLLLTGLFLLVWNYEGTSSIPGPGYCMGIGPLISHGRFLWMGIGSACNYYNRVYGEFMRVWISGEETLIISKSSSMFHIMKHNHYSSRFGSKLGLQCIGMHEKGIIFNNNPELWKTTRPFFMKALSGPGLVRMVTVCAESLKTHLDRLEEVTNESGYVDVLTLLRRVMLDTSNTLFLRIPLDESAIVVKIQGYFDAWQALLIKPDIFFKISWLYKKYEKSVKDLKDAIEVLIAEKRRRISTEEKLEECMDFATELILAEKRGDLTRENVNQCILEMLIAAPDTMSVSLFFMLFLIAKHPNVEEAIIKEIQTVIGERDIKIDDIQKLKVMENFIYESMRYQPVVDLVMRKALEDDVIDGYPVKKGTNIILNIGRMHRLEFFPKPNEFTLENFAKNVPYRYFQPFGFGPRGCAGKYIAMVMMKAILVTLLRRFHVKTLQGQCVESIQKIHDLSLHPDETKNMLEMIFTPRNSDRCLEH

As to `C/C=C1/CC2C=CC1C2` (stereo unspecified), the Potency entry in test [1], in test [2], in test [3], in [5], in test [6] and in [7] was “inactive” throughout. In addition, the Potency result (in test [8]; with Aromatase (Homo sapiens); in test [9]; in test [10]; in test [14]) was “inactive” each time. Moreover, the call in test [4], in test [11], in test [12], in test [13], in test [15] and in [16] was inactive.

With `C=CCOC(=O)c1ccccc1C(=O)OCC=C`, the Potency result in [1], in test [2], in [3], in [5], in test [6] and in test [7] was “inactive” throughout. Besides, the Potency result in [8], in [9], in test [10], in test [14] and in test [17] was “inactive” throughout. The compound was called inactive in test [4], in test [11], in test [12], in test [13], in test [15] and in test [16].

In the case of `c1ccc(OCCOc2ccccc2)cc1`, the Potency entry (in test [1]; in test [2]; in [3]; in [5]; in test [8]; in the test with Aromatase (Homo sapiens)) was “inactive” in each case. Moreover, the Potency result in [9] and in [14] was “inactive” throughout. The compound was classed as inactive in [4], in test [11], in test [12], in test [18], in [13] and in [15]. For the same compound, the compound was classed as inactive in [16]. In addition, the Potency in [6] was 61.1 µM (active) and 54.5 µM (active).

Regarding `C=CCNC(N)=S`, the Potency result (in test [1]; in test [2]; in test [8]; in the test with Aromatase (Homo sapiens); in test [9]; in test [10]) was “inactive” in each case. For the same compound, the Potency entry in test [14] and in test [17] was “inactive” throughout. The outcome in test [4], in test [11], in test [12], in [18], in [13] and in test [19] was inactive. Moreover, the call in [15] and in test [16] was inactive.

With `O=C(O)CCCCCCCCCCC(=O)O`, the Potency entry in [1], in [2], in test [3], in [5], in test [7] and in [8] was “inactive” each time. Also, the Potency entry (with Aromatase (Homo sapiens); in test [9]; in test [10]; in [14]) was “inactive” each time. In addition, the call in test [4], in test [11], in [13], in test [15] and in test [16] was inactive. In addition, the Potency result in test [6] was “inactive and 61.1 µM (active)”.

For the compound `O=[N+]([O-])c1ccc(/C=C/c2ccc([N+](=O)[O-])cc2S(=O)(=O)O)c(S(=O)(=O)O)c1`, the Potency result in [1], in [2], in test [3], in [5], in [6] and in test [7] was “inactive” each time. Also, the Potency result (in test [8]; in the test with Aromatase (Homo sapiens); in test [9]; in test [10]; in test [14]) was “inactive” each time. Moreover, the call in test [4], in test [11], in test [12], in test [13], in [15] and in test [16] was inactive.

As to `CC1=CCC2CC1C2(C)C` (stereo unspecified), the Potency entry in test [1], in test [2], in test [3], in [5], in test [6] and in [7] was “inactive” throughout. Besides, the Potency result (in test [8]; with Aromatase (Homo sapiens); in test [9]; in test [14]; in test [17]) was “inactive” in each case. Moreover, the compound was called inactive in [4], in test [11], in [12], in test [13], in test [15] and in test [16].

Consider `OCC(CO)(CBr)CBr`, for which the Potency result (in test [1]; in test [2]; in test [8]; with Aromatase (Homo sapiens); in test [9]; in test [10]) was “inactive” throughout. Further, the Potency entry in test [14] is “inactive”. The compound was called inactive in [4], in [11], in test [12], in [18], in [13] and in test [19]. Further, the compound was classed as inactive in [15] and in test [16].
